From PubChem BioAssay
A selection: hits, their analogues and other compounds. The true share with any hit is near 11%.
GoLoco inh red – inhibitors of human Gai1-RGS12 GoLoco interaction (red fluorophore); P63096; Gai1:RGS12 GoLoco peptide FP, rhodamine, 10 min; Potency, µM (top dose mostly 61.6 µM), for the others: top-dose activity, negative = inhibition, hits mostly inhibitors; 0.44% of 230,000 active; AID 880; active = well fitted inhibition curve with a large enough effect, not every such curve was filed as active; inactive = no such curve, though single readings can be large or run the other way; note: potency is the fitted concentration of half-maximal effect; % is set by controls: 0 for no effect and ±100 for the full control effect; nearly all actives have a fitted effect of over 30% in size
ALDH1A1 inh – blocks purified human ALDH1A1 activity; 7.3% of 220,000 active; Purified ALDH1A1, NADH fluorescence, propionaldehyde substrate; Potency, µM (top dose mostly 75.3 µM), without a hit: top-dose activity, negative = inhibition, actives largely listed as inhibitors; P00352;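 note: potency is the fitted concentration of half-maximal effect; plate controls were no enzyme wells and a reference inhibitor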
Target sequence (P00352 whole entry, looked up): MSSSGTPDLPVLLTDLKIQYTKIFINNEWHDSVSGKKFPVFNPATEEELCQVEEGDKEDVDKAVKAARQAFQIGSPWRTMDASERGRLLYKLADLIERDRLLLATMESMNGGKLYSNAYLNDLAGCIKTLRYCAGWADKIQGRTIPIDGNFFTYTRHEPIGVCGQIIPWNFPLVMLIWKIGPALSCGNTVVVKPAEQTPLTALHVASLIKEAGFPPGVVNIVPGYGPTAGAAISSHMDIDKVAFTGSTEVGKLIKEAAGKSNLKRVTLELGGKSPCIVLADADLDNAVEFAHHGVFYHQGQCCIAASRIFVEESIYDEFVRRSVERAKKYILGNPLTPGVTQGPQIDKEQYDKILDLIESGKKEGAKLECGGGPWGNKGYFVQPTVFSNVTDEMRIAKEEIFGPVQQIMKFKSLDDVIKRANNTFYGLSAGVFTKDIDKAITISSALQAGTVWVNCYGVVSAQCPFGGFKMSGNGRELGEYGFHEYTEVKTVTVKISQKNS
HPGD inh – blocks human HPGD enzyme activity | AID 894 | Potency, µM, inactives show at the top dose activity change, negative = inhibition, usual class: inhibitors | 4.3% of 150,000 active | purified HPGD, NADH fluorescence kinetic, PGE2 substrate; note: potency is the fitted concentration of half-maximal effect; % is set by controls: 0 for no effect and ±100 for the full control effect
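NADH formation kinetics: reaction with 30 uM PGE2 and 1 mM NAD+ (final), 20 nM enzyme, Tris-HCl pH 8 with Tween 20, after 15 min compound preincubation at room temperature. Fluorescence change, last versus first of five reads.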
HTT cytoprotect – cytoprotection in Huntington HTT-Q103 PC12 cell model | Potency, µM (doses to about 56.4 µM), for the others: cytoprotection (ATP increase), most hits filed as activators | 0.14% of 230,000 active | PC12 HTT-Q103 induced, cytoprotection, ATP luminescence, 40 h; active = well fitted curve in the direction sought with a large enough effect; inconclusive = small, poorly fitted or top-dose-only effect, or another doubt; inactive = no such curve, though single readings can be large; an effect the other way counts as inactive or inconclusive; note: potency is the fitted concentration of half-maximal effect; % of control where 0% means no effect; nearly all actives have a fitted effect of over 45% in size
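PC12 cells stably carrying ecdysone-inducible Htt exon 1 (Q103)–GFP were induced with 100 nM tebufenozide (final) alongside library compounds in a dose series. Cytoprotection was scored as retained ATP by ATPlite luminescence.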
PNC inhibitor – inhibitors of perinucleolar compartment assembly. activity change (PNC), negative = inhibition, % at 10 µM. PC3M PTB-GFP, PNC prevalence imaging, 16 h; active compounds read low. 3.1% of 140,000 active;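 active = readout at or below -70, meaning at least 70% loss of cells showing the perinucleolar compartment, a nuclear body marking cancer cells; inconclusive = readout between -30 and a set limit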;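 note: plate controls were DMSO wells for no effect and camptothecin positive control wells for full effect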
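PC3M cells stably expressing PTB-GFP, 750–1000 cells/well, treated 16 h at 37 °C with compound (23 nl of library stock), in duplicate. After paraformaldehyde fixation and Hoechst stain, imaged at 20x; PNC prevalence scored by image analysis.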
HTT aggregate – reduces HttQ103-GFP aggregates in PC12 cells. PC12 HttQ103-GFP aggregates, Acumen cytometry, 40 h. Potency, µM (top dose mostly 46.1 µM), for the others: top-dose activity change, negative = inhibition, hits mostly inhibitors. 1.1% of 220,000 active; active = well fitted curve in the direction sought with a large enough effect; inconclusive = small, poorly fitted or top-dose-only effect, or another doubt; inactive = no such curve, though single readings can be large; an effect the other way counts as inactive or inconclusive; note: potency is the fitted concentration of half-maximal effect; % is set by controls: 0 for no effect and ±100 for the full control effect; nearly all actives have a fitted effect of over 60% in size
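Using laser scanning cytometry, GFP-positive aggregates were counted after lysis of PC12 cells induced with 100 nM tebufenozide to express HTT exon 1 Q103–GFP. Compounds were tested in titration.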
Starred values were filed as active, the others as inactive; ? = inconclusive; / = no result given; ! = not confirmed by another sample; [ ] = another dose, or the depositor's remark. Unless noted, calls come from the whole dose curve; as a rule, active = well fitted inhibition curve with a large enough effect (not every such curve was filed as active); inconclusive = small, poorly fitted or top-dose-only effect, or another doubt; inactive = no such curve, though single readings can be large or run the other way.

SMILES	GoLoco inh red	ALDH1A1 inh	HPGD inh	HTT cytoprotect	PNC inhibitor	HTT aggregate
Cc1sc2nc(SCC(=O)N(C)C)[nH]c(=O)c2c1C	1%	-2%	-29%	-26%[0.074 µM]	41	-2%
CC1CCC(C(=O)O)NC1c1cccc(N2CCOCC2)c1 (centres undefined)	/	-3%[13.5 µM]	/	-16%[10 µM]	/	/
O=C(NNC(=S)NC1CCCCC1)c1ccc2c(c1)OCO2	2%	-11%	-13%	12%[10 µM]	-15	?
COc1cc(NC(=S)Nc2cccc(C)n2)cc(OC)c1OC	7%	5%	/	-10%	/	6%
O=C1NCCCC1C(=O)N/N=C/c1cccc([N+](=O)[O-])c1 (centres undefined)	-2%	-10%	/	14%[10 µM]	/	16%[9.22 µM]
CN(C)c1nc(N)c2ncc(=S)[nH]c2n1	5%	?	/	/	/	4%
Cc1sc(NC(=O)CCC(=O)O)c(C(N)=O)c1-c1ccccc1	4%	13µM*	14µM*	/	?	5%
COc1ccc(NC(=O)CSc2nnc(CNc3ccc(F)cc3)o2)c(OC)c1	8%	-12%	-15%	10%	-3	-16%
Cc1cc(C(=O)Nc2nnc(-c3ccccc3)s2)no1	0%	-5%	-29%	-51%	-98*	-11%
CC1(C)C(=O)C2(CCCCC2)C(=O)OC1c1cccn1-c1ccc([N+](=O)[O-])cc1 (centres undefined)	-11%	5%	-7%	5%[10 µM]	-87*	-6%
Cc1ccc(NCCC(=O)c2cccs2)cc1C	10%	1.6µM*	/	-1%	/	4%
CC(C)=CCC/C(C)=C/CO/N=C1/C[C@@H](O)[C@@H](O)[C@@H]2[C@@H]3C(=O)N(C[C@@H]4CCCO4)C(=O)[C@H]3CC[C@@H]12	/	-1%[13.5 µM]	/	-8%[10 µM]	/	/
CCOC(=O)C1=C(N)Oc2c(oc(CO)cc2=O)C1c1ccc(F)cc1 (centres undefined)	8%	5%	-12%	-10%[10 µM]	-100*	0%
CC(C)(C)c1cc(C(=O)NCc2ccccc2)ccn1	-12%	4%	-18%	-9%	41	11µM*
COc1ccc(CN(C(=O)c2ccco2)c2ccc(C)cc2)cc1OC	-7%	7.9µM*	-7%	-5%	?	1%
CC1(C)CC(=O)C(C=Nc2ccc(C(=O)c3ccccc3)cc2N=CC2=C(O)CC(C)(C)CC2=O)=C(O)C1	15%	10µM*	/	-14%	/	?
COC(=O)c1c(C(=O)OC)c(-c2cccc(Cl)c2)n2c1CS(=O)C2 (centres undefined)	-1%	-8%	/	14%[10 µM]	/	-13%
CCn1c(=O)c2c(cnn2C)c2ccccc21	11%	9%	32µM*	0%	-14	8.9µM*
CNc1ccc(Br)cc(C(=O)/C=C/c2cccc(OC)c2)c1=O	52%	14µM*	7.9µM*	-11%[1.9 µM]	-15	-17%
O=Cc1sc(Nc2ccccc2)nc1Cl	117%	-7%	/	?	/	-8%
CC1CC(C)(C)NC(=S)S1 (centres undefined)	-14%	13µM*	22µM*	-21%	-24	1%[9.22 µM]
O=C(Nc1ccc(Cl)cc1)OCCn1nnnc1C(c1ccccc1Cl)N1CCOCC1 (centres undefined)	6%	-10%	-15%	-6%	32	-23%
OB(O)c1cc2ccccc2o1	-4%	-12%	-12%	-64%	/	/
CCCc1c(C(=O)Nc2cc(C)on2)cnn1-c1ccccc1	6%	18µM*	/	14%[10 µM]	/	-4%[9.22 µM]
Cn1cccc1/C=C1\CCc2ccccc2C1=O	8%	-16%	/	-102%	/	21%
COc1ccc(CNc2ncnc3ccc(-c4cccc(NS(C)(=O)=O)c4)cc23)c(OC)c1	8%	3%	/	-246%	/	/
